Records with an inconclusive call do not appear. The source made the active and inactive calls. Unless noted, calls follow the shape of the dose curve; as a rule, active = well fitted curve in the direction sought with a large enough effect in the repeat runs; inconclusive = weak or mixed curves; inactive = no such curve, though single readings can be large; an effect the other way counts as inactive or inconclusive.
Assays:
[1] = molecular target: Progesterone receptor (Homo sapiens) (UniProt P06401); experiment: qHTS assay to identify small molecule agonists of the progesterone receptor (PR) signaling pathway (AID 1346784; calls by dose curve; also: nearly all actives have a fitted effect of over 30% in size; also: potency is read from the fitted curve at half-maximal effect); conditions: PR-UAS-bla HEK293T, beta-lactamase FRET ratio, 16 h; series mostly up to 92.4 µM
Procedure, shortened: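 PR-UAS-bla HEK 293T cells (beta-lactamase reporter under UAS) in 2% charcoal-stripped FBS, dosed with 23 nL compound after 6 hr, incubated 16hr at 37C. LiveBLAzer B/G FRET substrate added, fluorescence read after 2 hours.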

[2] = molecular target: Progesterone receptor (Homo sapiens) (UniProt P06401); experiment: qHTS assay to identify small molecule antagonists of the progesterone receptor (PR) signaling pathway (AID 1346795; active = well fitted inhibition curve with a large enough effect in the signal ratio in the repeat runs, not every such curve was filed as active; the % refers to the signal ratio; also: potency is read from the fitted curve at half-maximal effect); conditions: PR-UAS-bla HEK293T, beta-lactamase FRET ratio, 16 h; series mostly up to 92.4 µM
Procedure, shortened: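 PR-UAS-bla HEK293T cells with beta-lactamase reporter under UAS control, in 2% charcoal-stripped FBS, treated with compounds plus 1 nM promegestone (R5020, final) for 16 hr at 37C. Read-out: FRET beta-lactamase substrate fluorescence after 2 hr at room temperature.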

[3] = qHTS assay to identify small molecule agonists of the progesterone receptor (PR) signaling pathway - cell viability counter screen (AID 1346799; calls by dose curve; also: nearly all actives have a fitted effect of over 45% in size; also: potency is read from the fitted curve at half-maximal effect); conditions: PR-UAS-bla HEK293T viability, CellTiter-Glo luminescence, 16 h; series mostly up to 92.4 µM
Procedure, shortened: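 Counter screen in the PR-UAS-bla HEK293T wells (2% charcoal-stripped FBS, 16 h compound exposure at 37 C) after the bla read. CellTiter-Glo added, 30 min at room temperature, luminescence read as cell viability.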

[4] = qHTS assay to identify small molecule antagonists of the TGF-beta/Smad signaling pathway - cell viability counter screen (AID 1346824); conditions: SBE-bla HEK293T viability, CellTiter-Glo luminescence; series mostly up to 76.8 µM; also: nearly all actives have a fitted effect of over 50% in size
Procedure, shortened: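 Cytotoxicity counter-screen run in the same wells as the beta-lactamase Smad reporter read: CellTiter-Glo luminescence after 30 min at room temperature. HEK 293T SBE-bla cells had 5 hr compound exposure at 37 C with TGF-beta1 (0.25 ng/mL stock).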

[5] = qHTS assay to identify small molecule agonists of the TGF-beta/Smad signaling pathway - cell viability counter screen (AID 1346829); conditions: SBE-bla HEK293T viability, CellTiter-Glo luminescence, 5 h; series mostly up to 76.8 µM; also: top concentration of the series differs between compounds; nearly all actives have a fitted effect of over 45% in size
Procedure, shortened: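 Compound-treated SBE-bla HEK 293T cells (5 hr, 37 C) were assessed for viability with CellTiter-Glo in parallel with the reporter read.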

[6] = qHTS assay to identify small molecule agonists of the TGF-beta/Smad signaling pathway (AID 1346859; active = well fitted activation curve with a large enough effect in the signal ratio in the repeat runs, not every such curve was filed as active; the % refers to the signal ratio); conditions: SBE-bla HEK293T, TGF-beta/Smad beta-lactamase reporter, 5 h; series mostly up to 76.8 µM
Procedure, shortened: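 SBE-bla HEK293T cells plated overnight, then compound exposure for 5 h at 37 C. Beta-lactamase reporter read with LiveBLAzer B/G FRET substrate after 2 h at room temperature, fluorescence at 405 nm excitation, 460/530 nm emission.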

[7] = molecular target: Thyrotropin-releasing hormone receptor (Homo sapiens) (UniProt P34981); experiment: qHTS assay to identify small molecule antagonists of the thyrotropin-releasing hormone receptor (TRHR) signaling pathway (AID 1346877; active = well fitted inhibition curve with a large enough effect in the repeat runs, not every such curve was filed as active); conditions: TRHR-HEK293, TRH-induced calcium fluorescence, antagonist mode; series mostly up to 51.3 µM
Procedure, shortened: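 TRHR-expressing HEK293 cells loaded with calcium dye for 2 h at 37 C; compounds pre-incubated 5 min at room temperature before TRH challenge at 1 nM final. Intracellular calcium fluorescence read kinetically for 3 min; 15 concentrations in triplicate.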

[8] = molecular target: Thyrotropin-releasing hormone receptor (Homo sapiens) (UniProt P34981); experiment: qHTS assay to identify small molecule agonists of the thyrotropin-releasing hormone receptor (TRHR) signaling pathway (AID 1346891; calls by dose curve); conditions: TRHR-HEK293 calcium fluorescence, agonist mode; series mostly up to 57.6 µM
Procedure, shortened: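 HEK293 cells expressing TRHR plated 18 h at 37 C/5% CO2, calcium dye-loaded 2 h at 37 C, then compound added (agonist mode); kinetic calcium fluorescence read 3 min at 1 s intervals; 15 concentrations in triplicate.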

[9] = Human pregnane X receptor (PXR) small molecule agonists, qHTS cell viability counter screen (AID 1346977); conditions: PXR-Luc HepG2 viability, CellTiter-Fluor, 24 h; series mostly up to 92.4 µM; also: nearly all actives have a fitted effect of over 50% in size; also: potency is read from the fitted curve at half-maximal effect
Procedure, shortened: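 PXR-Luc HepG2 cells (2,000/well, 5% charcoal-stripped FBS) preincubated 5 hr, then exposed to compounds 24 hr at 37 C. Viability read in the same wells by CellTiter-Fluor fluorescence, reagent added at 23 hr, 1 hr incubation.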

[10] = qHTS assay to identify small molecule antagonists of the progesterone receptor (PR) signaling pathway - cell viability counter screen (AID 1346798); conditions: PR-UAS-bla HEK293T viability, CellTiter-Glo luminescence, 16 h; series mostly up to 92.4 µM; also: nearly all actives have a fitted effect of over 50% in size; also: potency is read from the fitted curve at half-maximal effect
Procedure, shortened: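 PR-UAS-bla HEK293T cells, 3,000/well in 2% charcoal-stripped FBS medium, dosed with compounds plus R5020 agonist and incubated 16 h at 37C. Viability then measured in the same wells by CellTiter-Glo luminescence after 30 min at RT.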

Measured: Potency

Thyrotropin-releasing hormone receptor (Homo sapiens), sequence (P34981 whole entry, looked up): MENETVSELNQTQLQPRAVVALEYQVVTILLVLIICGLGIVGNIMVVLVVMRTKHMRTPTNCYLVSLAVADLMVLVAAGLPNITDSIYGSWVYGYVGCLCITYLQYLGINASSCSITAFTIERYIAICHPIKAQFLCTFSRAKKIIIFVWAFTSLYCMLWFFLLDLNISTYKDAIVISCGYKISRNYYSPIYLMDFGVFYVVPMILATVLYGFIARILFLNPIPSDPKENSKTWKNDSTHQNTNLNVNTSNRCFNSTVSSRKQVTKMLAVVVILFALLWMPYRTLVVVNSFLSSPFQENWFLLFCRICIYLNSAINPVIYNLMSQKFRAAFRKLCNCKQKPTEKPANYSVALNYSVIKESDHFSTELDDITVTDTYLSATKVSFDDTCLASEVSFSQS
Progesterone receptor (Homo sapiens), sequence (P06401 whole entry, looked up): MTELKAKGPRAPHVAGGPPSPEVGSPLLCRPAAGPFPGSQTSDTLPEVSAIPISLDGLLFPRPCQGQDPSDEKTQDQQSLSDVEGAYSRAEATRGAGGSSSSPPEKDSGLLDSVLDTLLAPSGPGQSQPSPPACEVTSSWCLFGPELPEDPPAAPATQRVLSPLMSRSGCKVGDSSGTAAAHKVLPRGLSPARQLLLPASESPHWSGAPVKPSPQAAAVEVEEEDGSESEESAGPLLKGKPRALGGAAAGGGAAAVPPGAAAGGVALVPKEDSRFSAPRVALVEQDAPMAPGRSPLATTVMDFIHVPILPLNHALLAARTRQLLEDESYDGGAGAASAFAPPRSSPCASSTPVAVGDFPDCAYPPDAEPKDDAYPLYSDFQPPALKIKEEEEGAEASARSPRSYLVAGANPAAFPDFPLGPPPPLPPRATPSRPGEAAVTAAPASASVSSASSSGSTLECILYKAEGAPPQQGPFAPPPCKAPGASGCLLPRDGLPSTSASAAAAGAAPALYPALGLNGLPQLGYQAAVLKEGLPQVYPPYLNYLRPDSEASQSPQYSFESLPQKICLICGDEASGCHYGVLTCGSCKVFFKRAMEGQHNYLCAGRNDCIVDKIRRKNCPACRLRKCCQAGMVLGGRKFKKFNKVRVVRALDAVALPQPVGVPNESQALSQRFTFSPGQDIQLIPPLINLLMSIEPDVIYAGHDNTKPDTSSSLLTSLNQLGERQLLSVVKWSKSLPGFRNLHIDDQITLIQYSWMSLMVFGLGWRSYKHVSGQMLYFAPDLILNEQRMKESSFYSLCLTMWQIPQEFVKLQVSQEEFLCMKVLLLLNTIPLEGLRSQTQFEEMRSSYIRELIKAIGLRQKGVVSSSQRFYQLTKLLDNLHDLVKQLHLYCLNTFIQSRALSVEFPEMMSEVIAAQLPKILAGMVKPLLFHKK

OCCNCc1ccccc1
not listed: [10]
inactive: all other assays above

CC(C)OC(=O)C(C)N(C(=O)c1ccccc1)c1ccc(F)c(Cl)c1 (configuration not stated)
active: [2] 24.3 µM
not listed: [3] | [9] | [10]
inactive: all other assays above

CN(Cc1ccc(C(C)(C)C)cc1)Cc1cccc2ccccc12
active: [3] 10.6 µM
not listed: [4] | [10]
inactive: all other assays above

CC(C)(O)c1ccc(CNC(=O)c2cccnc2Oc2ccc(F)cc2)cc1
inactive: [1] | [2] | [4] | [5] | [6] | [9]

C=C1C(=C/C=C2\CCC[C@]3(C)[C@@H]([C@H](C)/C=C/[C@@H](O)C4CC4)CC[C@@H]23)C[C@@H](O)C[C@@H]1O
active: [2] 11.9 µM
inactive: [1] | [4] | [5] | [6]

CCOC(=O)COC(=O)c1cc(Oc2ccc(C(F)(F)F)cc2Cl)ccc1[N+](=O)[O-]
inactive: [1] | [10] | [3] | [4] | [5] | [9]

Cc1cc(C(=O)O)ccc1[N+](=O)[O-]
not listed: [2]
inactive: all other assays above

COc1cc2c(cc1OC)C(C(C(=O)N(CCc1ccc(OC)c(OC)c1OC)CCc1ccc(OC)c(OC)c1OC)c1ccccc1)=NCC2 (configuration not stated)
not listed: [3] | [9] | [10]
inactive: all other assays above

C=C1[C@H]2CC[C@@H]3[C@H]2C(C)(C)CCC[C@]13C
not listed: [3] | [10]
inactive: all other assays above

O=C1C(O)=C(O)C(=O)C(O)=C1O
inactive: [1] | [2] | [4] | [5] | [6] | [9]

Nc1ncn([C@H]2C[C@H](O)[C@@H](CO)O2)c(=O)n1
not listed: [2]
inactive: all other assays above

CCCCC(CC)COC(=O)COc1ccc(Cl)cc1Cl (configuration not stated)
not listed: [2]
inactive: all other assays above

CCC(C)c1cc(C(C)(C)C)c(O)c(C(C)(C)C)c1 (configuration not stated)
not listed: [2]
inactive: all other assays above

COc1ccc(C(=O)c2ccc(OC)cc2O)c(O)c1
not listed: [2] | [3] | [9]
inactive: all other assays above

COc1cc2nc(N3CCN(C(=O)C4COc5ccccc5O4)CC3)nc(N)c2cc1OC (configuration not stated)
active: [9] 26.6 µM
inactive: [1] | [2] | [4] | [5] | [6]

O=C1CCCCCCCCCCCC(=O)OCCO1
not listed: [3] | [10]
inactive: all other assays above

CCCCCCCCCCO[C@@H]1O[C@H](CO)[C@@H](O)[C@H](O)[C@H]1O
not listed: [2] | [7] | [8]
inactive: all other assays above

CN1CCC(N(Cc2cccs2)c2ccccc2)CC1
inactive: [1] | [4] | [5] | [6]
active: [10] 23.7 µM | [3] 15 µM

CC(=O)c1ccc2c(c1)N(CCCN(C)C)c1ccccc1S2
not listed: [3] | [9] | [10]
inactive: all other assays above

O=[N+]([O-])c1cccc(S(=O)(=O)O)c1
inactive: [1] | [2] | [4] | [5] | [6] | [9]

CC(=O)OC[C@H]1O[C@@H](n2ncc(=O)[nH]c2=O)[C@H](OC(C)=O)[C@@H]1OC(C)=O
active: [10] 2.37 µM
not listed: [2] | [3]
inactive: all other assays above

Nc1ccc([N+](=O)[O-])c(C(F)(F)F)c1
not listed: [2] | [3]
inactive: all other assays above

c1ccc(-c2ccccn2)nc1
not listed: [2] | [3]
inactive: all other assays above

Cc1c(N)cccc1[N+](=O)[O-]
inactive: [1] | [10] | [4] | [5] | [6] | [9]

CC(C)Cc1ccc(C(C)C(=O)OCc2ccccn2)cc1 (configuration not stated)
not listed: [2] | [3]
inactive: all other assays above

O=[N+]([O-])c1ccc2[nH]ncc2c1
not listed: [2] | [3]
inactive: all other assays above

C[C@H]1C[C@H]2[C@@H]3CCC4=CC(=O)C=C[C@]4(C)[C@@]3(Cl)[C@@H](O)C[C@]2(C)[C@@]1(O)C(=O)CO
active: [1] 0.0237 µM
not listed: [2] | [3] | [6]
inactive: all other assays above

O=C(O)CC(=O)C(=O)O
inactive: [1] | [4] | [5] | [6] | [9]

O=C(OCCc1ccccc1)c1ccccc1
not listed: [2] | [3]
inactive: all other assays above

CCc1cc(C2=C(C(=O)O)N(c3ccccc3C(F)(F)F)S(=O)(=O)c3ccccc32)cc2c1OCO2
inactive: [1] | [4] | [5] | [6] | [7] | [8]

CN(C)CCOC(c1ccccc1)c1ccc(Br)cc1 (configuration not stated)
active: [10] 13.3 µM
not listed: [2] | [3] | [9]
inactive: all other assays above

Cn1c(=O)cc(Oc2ccc(F)cc2F)c2cnc(NCC(C)(C)O)nc21
inactive: [1] | [4] | [5] | [6] | [9]

COS(=O)(=O)C(F)(F)F
not listed: [2] | [3] | [10]
inactive: all other assays above

CN(C)CCCN1c2ccccc2Sc2ccccc21
active: [9] 23.7 µM
not listed: [2] | [3] | [10]
inactive: all other assays above

Cc1oc(-c2ccccc2)nc1CCOc1cccc2c1ccn2CCC(=O)O
inactive: [1] | [4] | [5]

CCCCC/C=C\C/C=C\CCCCCCCC(=O)NC(C)c1ccccc1 (configuration not stated)
inactive: [1] | [4] | [5] | [7] | [8] | [9]

CNCCCN1c2ccccc2CCc2ccccc21
active: [10] 18.8 µM | [9] 23.7 µM
inactive: [1] | [4] | [5] | [6]

CC(=O)c1ccc2c(c1)N(CCCN1CCC(CCO)CC1)c1ccccc1S2
inactive: [1] | [4] | [5] | [6]
active: [9] 26.6 µM

O=C(OCCCCCCOC(=O)c1ccccc1)c1ccccc1
not listed: [2] | [3] | [10]
inactive: all other assays above

C[C@@H]1C[C@H]2O[C@@]3(O[C@@H]2C(C)(C)O)[C@H](O)[C@@]2(C)[C@@H]4CC[C@H]5C(C)(C)[C@@H](O[C@@H]6OC[C@@H](O)[C@H](O)[C@H]6O)CC[C@@]56C[C@@]46CC[C@]2(C)[C@@H]13
not listed: [2] | [3]
inactive: all other assays above

COc1cc(Cl)c(OC)cc1N
not listed: [2] | [3]
inactive: all other assays above

O=C(Nc1ccc(S(=O)(=O)N2CCOCC2)cc1)c1cc(Cl)ccc1NS(=O)(=O)c1ccc(Cl)s1
not listed: [2] | [3] | [9]
inactive: all other assays above

Cc1cc(N)c2cc(NC(=O)Nc3ccc4nc(C)cc(N)c4c3)ccc2n1
not listed: [2] | [3] | [10]
inactive: all other assays above

O=C(Nc1ccccc1)c1ccccc1O
inactive: [1] | [10] | [5] | [6] | [7] | [8]

Nc1cccc([N+](=O)[O-])c1
not listed: [2] | [3] | [9]
inactive: all other assays above

CN(C)c1ccc(CCO)cc1
inactive: [1] | [3] | [4] | [5] | [6]

S=C([S-])NCCNC(=S)[S-].[Mn+2]
inactive: [1] | [4] | [5] | [6] | [9]

CC(C)(COC(=O)c1ccccc1)COC(=O)c1ccccc1
not listed: [2] | [3]
inactive: all other assays above

CN1C[C@H]2c3ccccc3Oc3ccc(Cl)cc3[C@@H]2C1
not listed: [2] | [3] | [9]
inactive: all other assays above

OCc1cc(C(O)CNCCCCCCOCCCCc2ccccc2)ccc1O (configuration not stated)
active: [9] 21.1 µM
not listed: [2] | [3]
inactive: all other assays above

COc1ccc(-c2nc3ccc(C4=NNC(=O)CC4C)cc3[nH]2)cc1 (configuration not stated)
inactive: [1] | [4] | [5] | [6] | [7] | [8]

— PubChem BioAssay (Tox21)
